Source: PubChem
Rows were chosen to be rich in hits. Some 6.7% of all compounds tested hit in one or more screens of this group.
T cruzi growth-1: inhibitors of T. cruzi proliferation; inhibition, % at 8.34 µM; 77,000 compounds, 5.9% hits; T. cruzi beta-gal in NIH3T3, GalScreen luminescence, 90 h;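 active means mean inhibition above about 93%, with at least 55% of replicates each passing it, limit read from the data, passing the limit was not always enough; inconclusive means only one of those two conditions holds; inactive means neither condition holds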
Pf Dd2 growth: inhibitors of Plasmodium falciparum Dd2 growth. P. falciparum Dd2 growth, SYBR Green, 72 h; active compounds read low. activity change, % at 10 µM. 94,000 compounds, 2.3% hits. AID 1159554; in the data active means activity change below about -80%; inconclusive means no clear call, values can overlap the other calls
C diff growth: inhibitors of Clostridium difficile growth; Clostridium difficile clinical isolate growth, OD600, 24 h; active compounds read low; growth activity, negative = inhibition, % at 16 µg/mL (by protocol); 86,000 compounds, 0.25% hits; AID 1259249;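 active means mean growth activity at or below -80% and every replicate also at or below -80%; inconclusive means mean at or below -80% but some replicate above -80%; inactive means mean growth activity above -80%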
T cruzi growth-2: blocks T. cruzi growth in NIH3T3 host cells | shares compounds with T cruzi growth-1 | T. cruzi beta-gal in NIH3T3, GalScreen luminescence, 90 h | inhibition, % at 8.35 µM | 5,600 compounds, 72% hits;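 active means mean replicate inhibition above about 95% and at least 55% of replicates individually reaching it, limit read from the data; inconclusive means only one of the two criteria is met; inactive means neither criterion is met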
T cruzi growth-3: blocks T. cruzi growth in NIH3T3 host cells; inhibition, % at 2.09 µM; 5,600 compounds, 21% hits; shares compounds with T cruzi growth-1; T. cruzi beta-gal in NIH3T3, GalScreen luminescence, 90 h;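 active means mean inhibition above about 95%, with at least 55% of replicates also reaching it, limit read from the data; inconclusive means meets just one of the two conditions; inactive means meets neither condition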
NIH3T3 tox: kills mouse NIH/3T3 fibroblasts; cytotoxicity (signal decrease), % at 8.35 µM; AID 651742; NIH/3T3 viability, CellTiter-Glo ATP luminescence, 90 h; shares compounds with T cruzi growth-1; 5,600 compounds, 14% hits;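 active means mean signal decrease across replicates above about 35% based on untreated-well scatter, with enough replicates individually passing, limit read from the data; inconclusive means no rule stated though some were filed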
NIH3T3 tox 2: kills mouse NIH/3T3 fibroblasts; shares compounds with T cruzi growth-1; NIH/3T3 viability, CellTiter-Glo ATP luminescence, 90 h; inhibition, % at 24.9 µM; 5,600 compounds, 56% hits; AID 651744;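 active means mean loss of cell viability signal at or above a set limit, and enough replicates individually reaching it; inconclusive means meets only the mean limit or only the replicate share; inactive means meets neither condition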
Numbers stand for hits; n = inactive; u = inconclusive; x = not tested or not shown.

SMILES	T cruzi growth-1	Pf Dd2 growth	C diff growth	T cruzi growth-2	T cruzi growth-3	NIH3T3 tox	NIH3T3 tox 2
C[C@@H]1CN([C@H](C)CO)C(=O)c2cccc(NC(=O)Nc3ccc(C(F)(F)F)cc3)c2O[C@H]1CN(C)Cc1ccc(C(F)(F)F)cc1	n	n	n	x	x	x	x
C[C@H]1CN([C@@H](C)CO)S(=O)(=O)c2ccc(C3=CCCCC3)cc2O[C@H]1CN(C)C(=O)Cc1ccncc1	98	n	n	99	n	37	36
C[C@@H]1CN([C@@H](C)CO)C(=O)c2cccc(NC(=O)CCCCCC(=O)Nc3ccccc3N)c2O[C@H]1CN(C)Cc1ccncc1	x	n	n	x	x	x	x
COc1ccccc1C(=O)N1C[C@@H]2[C@H](c3ccccc31)[C@H](CO)N2C(=O)Cc1cccnc1	n	n	n	x	x	x	x
C[C@@H]1CN([C@H](C)CO)C(=O)c2cc(NC(=O)c3ccncc3)ccc2O[C@@H](C)CCCCO[C@@H]1CN(C)Cc1ccc(C(F)(F)F)cc1	109	n	n	109	n	n	26
C[C@@H]1CN([C@H](C)CO)C(=O)c2cccc(NC(=O)CCCCCC(=O)Nc3ccccc3N)c2O[C@@H]1CN(C)Cc1ccncc1	x	n	n	x	x	x	x
C[C@H]1CN([C@@H](C)CO)C(=O)c2c(c3ccccc3n2C)-c2ccccc2CO[C@H]1CN(C)S(=O)(=O)c1ccccc1C#N	107	n	n	n	n	u	85
C[C@H](CO)N1C[C@H](C)[C@@H](CN(C)Cc2ccc(-c3ccccc3)cc2)Oc2ccc(NS(C)(=O)=O)cc2CC1=O	118	n	n	112	u	n	105
CN1C(=O)c2cc(NC(=O)Cc3cccs3)ccc2OC[C@H]2O[C@H](CC(=O)N[C@@H]3CCN(Cc4ccccc4)C3)CC[C@@H]21	n	x	n	x	x	x	x
CCC(=O)Nc1ccc2c(c1)OC[C@H](C)N(C(=O)CC1CC1)C[C@H](C)[C@@H](OC)CN(C)C2=O	n	n	n	x	x	x	x
C[C@H]1CCCCO[C@H](CN(C)S(=O)(=O)c2cccs2)[C@@H](C)CN([C@@H](C)CO)C(=O)c2cc(NC(=O)Nc3ccccc3)ccc2O1	107	x	n	106	n	n	27
C[C@@H]1CN([C@H](C)CO)C(=O)c2cc(NS(=O)(=O)c3cn(C)cn3)ccc2O[C@@H](C)CCCCO[C@H]1CN(C)Cc1ccncc1	n	n	n	x	x	x	x
C[C@@H]1CCCCO[C@@H](CN(C)Cc2ccc(C(F)(F)F)cc2)[C@@H](C)CN([C@@H](C)CO)C(=O)c2cc(NS(=O)(=O)c3cccs3)ccc2O1	n	n	n	x	x	x	x
CCCC#Cc1ccc2c(c1)O[C@@H](CN(C)C(=O)CC1CC1)[C@@H](C)CN([C@H](C)CO)S2(=O)=O	n	n	n	x	x	x	x
C/C=C/c1ccc([C@@H]2[C@@H](C#N)N(c3nc(CC)cs3)[C@H]2CO)cc1	n	n	n	x	x	x	x
COc1ccccc1NC(=O)N[C@H]1CC[C@@H](CCNS(=O)(=O)c2ccc(Cl)cc2)O[C@H]1CO	n	n	n	x	x	x	x
O=C(C1CCC1)N1CC2(C1)[C@H](c1ccccc1)[C@@H](CO)N2Cc1ccc(Cl)cc1	x	n	n	x	x	x	x
COc1cccc(C#Cc2ccc3c(c2)O[C@H](CN(C)C)[C@@H](C)CN([C@@H](C)CO)S3(=O)=O)c1	x	n	n	x	x	x	x
COc1ccc(NC(=O)N(C)C[C@H]2Oc3c(NS(=O)(=O)c4cccs4)cccc3C(=O)N([C@H](C)CO)C[C@H]2C)cc1	n	n	n	x	x	x	x
COc1ccc(NC(=O)Nc2ccc3c(c2)C(=O)N([C@H](C)CO)C[C@H](C)[C@H](CN(C)S(=O)(=O)c2c(C)noc2C)OCCCC[C@H](C)O3)cc1	n	n	n	x	x	x	x
CN(C)C(=O)c1cccc(-c2ccc3c(c2)[C@@H]2[C@@H](CCN2C(=O)c2cnccn2)[C@H](CO)N3)c1	105	n	n	97	n	n	n
O=C(CC1CC1)N1CC2(C1)[C@H](c1ccccc1)[C@@H](CO)N2C(=O)c1cccnc1	x	n	n	x	x	x	x
C[C@H](CO)N1C[C@H](C)[C@H](CN(C)Cc2ccccc2)Oc2c(NC(=O)Nc3ccc(C(F)(F)F)cc3)cccc2C1=O	n	n	n	x	x	x	x
CO[C@@H]1CN(C)C(=O)c2ccc(NC(=O)c3ccccc3)cc2OC[C@H](C)N(C(=O)CN(C)C)C[C@@H]1C	n	n	x	x	x	x	x
CNC(=O)C[C@H]1CC[C@H]2[C@@H](COc3ccc(NC(=O)c4cc(C)on4)cc3C(=O)N2C)O1	n	n	n	x	x	x	x
SMILES	T cruzi growth-1	Pf Dd2 growth	C diff growth	T cruzi growth-2	T cruzi growth-3	NIH3T3 tox	NIH3T3 tox 2
CC(C)C#Cc1ccc2c(c1)O[C@H](CN(C)C)[C@@H](C)CN([C@@H](C)CO)S2(=O)=O	x	n	n	x	x	x	x
C[C@@H]1CN([C@@H](C)CO)C(=O)c2cc(N(C)C)ccc2O[C@@H](C)CCCCO[C@@H]1CN(C)C(=O)NC1CCCCC1	103.4	n	n	n	n	n	n
COc1ccc(C#Cc2ccc3c(c2)[C@H]2[C@H](CCN2C(=O)C2CCCCC2)[C@@H](CO)N3)cc1	n	n	n	x	x	x	x
C[C@@H]1CN([C@@H](C)CO)C(=O)c2cc(C#Cc3ccccc3F)cnc2O[C@H]1CN(C)S(=O)(=O)c1ccccc1F	107.7	n	n	115.2	105.5	n	68.0
CC(C)CC#Cc1ccc2c(c1)O[C@H](CN(C)C(=O)C1CCOCC1)[C@H](C)CN([C@H](C)CO)S2(=O)=O	n	n	n	x	x	x	x
COc1cccc(NC(=O)N[C@@H]2CC[C@@H](CC(=O)Nc3ccccc3)O[C@H]2CO)c1	x	n	n	x	x	x	x
COc1ccc(C#Cc2cnc3c(c2)C(=O)N([C@@H](C)CO)C[C@@H](C)[C@@H](CN(C)C)O3)cc1	n	n	n	x	x	x	x
C[C@H](CO)N1C[C@H](C)[C@H](CN(C)Cc2ccc(F)cc2)Oc2cc(C#Cc3ccccn3)ccc2S1(=O)=O	124	n	n	109	n	n	n
CS(=O)(=O)Nc1ccc2c(c1)[C@H]1C[C@H](CC(=O)NCc3ccncc3)O[C@H](CO)[C@H]1O2	n	n	n	x	x	x	x
C[C@@H]1CCCCO[C@@H](CN(C)Cc2ccncc2)[C@H](C)CN([C@H](C)CO)C(=O)c2cc(NS(C)(=O)=O)ccc2O1	102	n	n	n	n	n	n
C[C@@H]1CN([C@H](C)CO)S(=O)(=O)c2ccc(C#CCN(C)C)cc2O[C@H]1CN(C)Cc1ccncc1	101	n	n	107	105	45	58
Cc1cccc(S(=O)(=O)N2CCCCN3[C@H](C2)[C@H](c2ccc(-c4ccccc4)cc2)[C@@H]3CO)c1	n	n	n	x	x	x	x
COC(=O)C[C@H]1C[C@H]2c3cc(NS(=O)(=O)c4cccc(OC)c4)ccc3O[C@H]2[C@H](CO)O1	x	n	n	x	x	x	x
C[C@@H](NC(=O)C[C@@H]1C[C@H]2c3cc(NS(=O)(=O)c4ccc(F)cc4)ccc3O[C@H]2[C@@H](CO)O1)c1ccccc1	n	n	n	x	x	x	x
